# Test results as given in PubChem BioAssay (EPA / NIEHS).
# Results filed as inconclusive are left out. The source made the active and inactive calls. The calls were made as follows: active = hit-call score of the fitted dose curve at least 0.9, where 1 is the maximum; inconclusive = response in the unintended direction; inactive = score below 0.9.
# Assay: CLD_ACTIN_48hr: CellzDirect (CLD) Gene Expression Assay for Baseline Control (Actin) at 48 hours (AID 2283702)
# Procedure: CLD_48hr is a cell-based, multiplexed-readout assay that uses hepatocyte, a human liver primary cell, with measurements taken at 48 hours after chemical dosing in a 96-well plate.CLD_ACTIN_48hr is one of 16 assay component(s) measured or calculated from the CLD_48hr assay. It is designed to make measurements of mRNA induction, a form of inducible reporter, as detected with chemiluminescence signals by Quantitative Nuclease Protection Assay (qNPA) technology.Data from the assay component CLD_ACTIN_48hr was analyzed at the endpoint, CLD_ACTIN_48hr, in the positive analysis fitting direction relative to DMSO as the negative control and baseline of activity. Using a type of inducible reporter, gain-of-signal activity can be used to understand changes in the reporter gene as they relate to the gene ACTA1. Furthermore, this assay endpoint can be referred to as a secondary readout, because this assay has produced multiple assay endpoints where this one serves a background control function. To generalize the intended target to other relatable targets, this assay endpoint is annotated to the background measurement intended target family, where subfamily is baseline control.
# Human hepatocyte cultures were treated daily for two consecutive days with fresh dosing solutions containing appropriate concentrations of the 320 ToxCast chemicals (chemical identities were blinded to CellzDirect and other ToxCast collaborators), vehicle control (0.2% DMSO), and positive control inducers as summarized in Table 1. Due to the large number of treatment groups and chemicals examined, the ToxCast chemicals were divided into two groups (spanning two independent cultures of hepatocytes from separate donor preparations (Hu778: ToxCast plates 1 and 2; Hu776: ToxCast plates 3 and 4). Each preparation of human hepatocyte cultures was treated with respective vehicle control, medium only control, set of six positive controls/reference chemicals for the five hepatic receptor pathways, and a subset of eight of the ToxCast chemicals (indoxacarb, pyrithiobac-sodium, norflurazon, cyhalofop-butyl, methomyl, thiram, acetochlor, and propiconazole). These replicate data, coupled with internal replicates designed within the blinded ToxCast chemical library, provided additional data to evaluate interindividual differences between hepatocyte preparations and their potential impact on chemical profiles.Cell morphology and integrity were evaluated using phase-contrast microscopy as an indicator of hepatocyte cell health (Tyson & Green, 1987). Cultures for each treatment group (i.e., media, vehicle [0.2% DMSO], positive control inducers [multiple concentrations], and the ToxCast chemicals [multiple concentrations]) were observed and cell morphology was assessed relative to vehicle control cultures at each harvest time point (0, 6, 24, or 48 h). […] Images were evaluated at the conclusion of the study to assess changes in cell integrity and account for the effects of chemical exposure on uncharacteristic changes in concentration-dependent gene expression profiles. The results from these determinations of apparent cytotoxicity were annotated (yes/no) alongside the corresponding qNPA data for reference.At the conclusion of each treatment period, hepatocyte cultures (96-well) were washed with 1 volume of HBSS, lysed by addition of 25 ul ArrayPlate lysis buffer (HTG, Tucson, AZ), and 70 ul/well of Denaturation Oil, denatured by incubation at 95C for 10 min, and frozen at approximately -70C until analysis by nuclease protection assay (qNPA) (Roberts et al., 2007). For qNPA analysis, cell lysates were thawed at 50C for approximately 30 min, qNPA probes were added, and samples were incubated at 95C for 10 min to begin the detection process by denaturing the target RNA, dissociating the duplexes and secondary structure hybridization. At the conclusion of the hybridization period, S1 nuclease reagent was added to each sample to digest all nonprotected nucleotides at 50C for 60-90 min. […]
row,SMILES,outcome
1,CC(C)(C)c1ccc(CSc2cnn(C(C)(C)C)c(=O)c2Cl)cc1,inactive
2,COc1cnc(OC)n2nc(NS(=O)(=O)c3c(OCC(F)F)cccc3C(F)(F)F)nc12,inactive
3,CNC(=O)ON=CC(C)(C)SC,inactive
4,N#Cc1nn(-c2c(Cl)cc(C(F)(F)F)cc2Cl)c(N)c1S(=O)C(F)(F)F (stereo not given),inactive
5,OC(c1ccc(Cl)cc1)(c1cncnc1)c1ccccc1Cl (stereo not given),inactive
6,CN(C)C(=S)SSC(=S)N(C)C,inactive
7,CCOC(=O)CC(SP(=S)(OC)OC)C(=O)OCC (stereo not given),inactive
8,CCON=C(CC)C1=C(O)CC(c2c(C)cc(C)cc2C)CC1=O (stereo not given),inactive
9,N#CC(CCc1ccc(Cl)cc1)(Cn1cncn1)c1ccccc1 (stereo not given),inactive
10,CNC(=S)S,inactive
11,CC(C)C1(C)N=C(c2nc3ccccc3cc2C(=O)O)NC1=O (stereo not given),inactive
12,CCCCOC(=O)c1ccccc1C(=O)OCCCC,inactive
13,CC1COC(Cn2cncn2)(c2ccc(Oc3ccc(Cl)cc3)cc2Cl)O1 (stereo not given),inactive
14,Cc1c(F)c(F)c(COC(=O)C2C(/C=C(\Cl)C(F)(F)F)C2(C)C)c(F)c1F (stereo not given),inactive
15,COc1nc(C)nc(NC(=O)NS(=O)(=O)c2ccccc2Cl)n1,inactive
16,COc1nc(C)nc(NC(=O)NS(=O)(=O)c2ccccc2CCC(F)(F)F)n1,inactive
17,CCCCNC(=O)OCC#CI,inactive
18,CS/C(C)=N/OC(=O)N(C)SN(C)C(=O)O/N=C(\C)SC,inactive
19,CO/C=C(/C(=O)OC)c1ccccc1Oc1cc(Oc2ccccc2C#N)ncn1,inactive
20,COC(=O)C=C(C)OP(=O)(OC)OC,inactive
21,Cc1ccc(-c2c(Cl)nc(C#N)n2S(=O)(=O)N(C)C)cc1,inactive
22,COC(=O)C(C)Oc1ccc(Oc2ccc(Cl)cc2Cl)cc1 (stereo not given),inactive
23,Cc1cc(Cl)ccc1OCC(=O)O,inactive
24,CCCCC(CC)COC(=O)c1ccccc1C(=O)OCC(CC)CCCC (stereo not given),inactive
25,COP(N)(=O)SC (stereo not given),inactive
